In PubChem BioAssay AID1159580 (chemical genetic matrix, 2015):
Where “and” joins values, the source holds several entries; their conditions need not be identical. Identical values can stand only once. Hit rate of the full screen: of about 5,500 compounds, about 2,000 (36%) were called active. Roughly 18% stayed inconclusive and do not appear here. Rule as the data show it: active = normalized growth mostly below about 0.91 (no sharp cut-off); inconclusive = no clear call, values can overlap the other calls; inactive = mostly above about 0.92. Some of the results follow.

Assay: chemical genetic growth profiling, strain panel (AID 1159580);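 also: tested at 20 µM; growth read once vehicle control cultures reached saturation at 30 °C; 1 = growth at the plate median or of vehicle wells; lower values mean less growth of the strain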
Conditions: growth OD

Measured: normalized growth

NCCCS(=O)(=O)O
inactive: S. cerevisiae deletion strains, locus YKL068W, active compounds read low 0.995 | S. cerevisiae deletion strains, locus YKL085W, strain MDH1 (second series), active compounds read low 0.986 | S. cerevisiae deletion strains, locus YKL085W, strain MDH1, active compounds read low 0.986 | S. cerevisiae deletion strains, locus YKL160W, strain elf1, active compounds read low 1 | S. cerevisiae deletion strains, locus YKL190W, strain CNB1, active compounds read low 0.993 | S. cerevisiae deletion strains, locus YKR001C, strain vps1, active compounds read low 0.994 | S. cerevisiae deletion strains, locus YKR026C, strain gcn3, active compounds read low 1 | S. cerevisiae deletion strains, locus YKR091W, strain srl3, active compounds read low 1.01 | S. cerevisiae deletion strains, locus YLL001W, strain dnm1, active compounds read low 1.03 | S. cerevisiae deletion strains, locus YLL026W, active compounds read low 1.01 | S. cerevisiae deletion strains, locus YLL041C, strain sdh2, active compounds read low 1.01 | S. cerevisiae deletion strains, locus YLR027C, strain aat2, active compounds read low 0.996 | S. cerevisiae deletion strains, locus YLR039C, strain RIC1, active compounds read low 0.986 | S. cerevisiae deletion strains, locus YLR058C, strain SHM2, active compounds read low 0.965 | S. cerevisiae deletion strains, locus YLR102C, strain apc9, active compounds read low 0.993 | S. cerevisiae deletion strains, locus YLR113W, strain HOG1, active compounds read low 0.954 | S. cerevisiae deletion strains, locus YLR221C, strain rsa3, active compounds read low 1.01 | S. cerevisiae deletion strains, locus YLR258W, strain gsy2, active compounds read low 1.01 | S. cerevisiae deletion strains, locus YLR262C, strain YPT6 (second series), active compounds read low 1.02 | S. cerevisiae deletion strains, locus YLR262C, strain YPT6, active compounds read low 1.05 | S. cerevisiae deletion strains, locus YLR268W, strain sec22, active compounds read low 1.04 | S. cerevisiae deletion strains, locus YLR320W, strain mms22, active compounds read low 1.01 | S. cerevisiae deletion strains, locus YLR330W, strain CHS5, active compounds read low 0.983 | S. cerevisiae deletion strains, locus YLR342W, strain FKS1 (second series), active compounds read low 0.99 | S. cerevisiae deletion strains, locus YLR342W, strain FKS1, active compounds read low 1.02 | S. cerevisiae deletion strains, locus YLR357W, strain rsc2, active compounds read low 1.04 | S. cerevisiae deletion strains, locus YLR370C, strain arc18, active compounds read low 1.01 | S. cerevisiae deletion strains, locus YLR371W, strain rom2, active compounds read low 0.934 | S. cerevisiae deletion strains, locus YLR384C, strain iki3, active compounds read low 1.01 | S. cerevisiae deletion strains, locus YLR418C, strain cdc73, active compounds read low 1.01 | S. cerevisiae deletion strains, locus YML016C, strain PPZ1, active compounds read low 0.984 | S. cerevisiae deletion strains, locus YML032C, strain rad52, active compounds read low 0.994 | S. cerevisiae deletion strains, locus YML120C, strain ndi1, active compounds read low 1.02 | S. cerevisiae deletion strains, locus YML124C, strain tub3, active compounds read low 0.987 | S. cerevisiae deletion strains, locus YMR058W, strain fet3, active compounds read low 1.04 | S. cerevisiae deletion strains, locus YMR078C, strain ctf18, active compounds read low 0.999 | S. cerevisiae deletion strains, locus YMR125W, strain sto1, active compounds read low 1.02 | S. cerevisiae deletion strains, locus YMR129W, active compounds read low 1.01 | S. cerevisiae deletion strains, locus YMR205C, strain PFK2, active compounds read low 1.02 | S. cerevisiae deletion strains, locus YMR223W, strain ubp8, active compounds read low 0.96 | S. cerevisiae deletion strains, locus YMR231W, strain pep5, active compounds read low 1.02 | S. cerevisiae deletion strains, locus YMR263W, strain SAP30, active compounds read low 0.977 | S. cerevisiae deletion strains, locus YMR307W, strain GAS1, active compounds read low 0.971 | S. cerevisiae deletion strains, locus YNL067W, strain RPL9B, active compounds read low 1.01 | S. cerevisiae deletion strains, locus YNL071W, strain lat1, active compounds read low 1.03 | S. cerevisiae deletion strains, locus YNL128W, strain TEP1, active compounds read low 0.974 | S. cerevisiae deletion strains, locus YNL153C, strain GIM3, active compounds read low 0.991 and 1.01 | S. cerevisiae deletion strains, locus YNL175C, strain NOP13, active compounds read low 1 | S. cerevisiae deletion strains, locus YNL183C, strain NPR1, active compounds read low 0.937 | S. cerevisiae deletion strains, locus YNL197C, strain WHI3, active compounds read low 1.01 | S. cerevisiae deletion strains, locus YNL209W, strain ssb2, active compounds read low 1.01 | S. cerevisiae deletion strains, locus YNL224C, strain SQS1, active compounds read low 1.01 | S. cerevisiae deletion strains, locus YNL233W, strain BNI4, active compounds read low 0.987 | S. cerevisiae deletion strains, locus YNL248C, strain rpa49, active compounds read low 0.959 | S. cerevisiae deletion strains, locus YNL250W, strain rad50, active compounds read low 0.976 | S. cerevisiae deletion strains, locus YNL271C, strain bni1, active compounds read low 0.999 | S. cerevisiae deletion strains, locus YNL298W, strain CLA4, active compounds read low 0.967 | S. cerevisiae deletion strains, locus YNL307C, strain MCK1, active compounds read low 0.998 | S. cerevisiae deletion strains, locus YNL322C, strain KRE1 (second series), active compounds read low 1.01 | S. cerevisiae deletion strains, locus YNL322C, strain KRE1, active compounds read low 0.987 | S. cerevisiae deletion strains, locus YNR049C, strain mso1, active compounds read low 1.01 | S. cerevisiae deletion strains, locus YNR052C, strain pop2, active compounds read low 0.969 | S. cerevisiae deletion strains, locus YOL006C, strain TOP1, active compounds read low 1.02 | S. cerevisiae deletion strains, locus YOL012C, strain htz1 0.962 | S. cerevisiae deletion strains, locus YOL147C, strain pex11, active compounds read low 0.989 | S. cerevisiae deletion strains, locus YOR001W, strain rrp6, active compounds read low 1.01 | S. cerevisiae deletion strains, locus YOR061W, strain CKA2, active compounds read low 0.965 | S. cerevisiae deletion strains, locus YOR069W, strain VPS5, active compounds read low 0.984 | S. cerevisiae deletion strains, locus YOR070C, strain gyp1, active compounds read low 1.01 | S. cerevisiae deletion strains, locus YOR080W, strain dia2, active compounds read low 1.03 | S. cerevisiae deletion strains, locus YOR083W, strain WHI5 (second series), active compounds read low 1.02 | S. cerevisiae deletion strains, locus YOR083W, strain WHI5, active compounds read low 1 | S. cerevisiae deletion strains, locus YOR106W, strain vam3, active compounds read low 1.01 | S. cerevisiae deletion strains, locus YOR136W, strain idh2, active compounds read low 0.981 | S. cerevisiae deletion strains, locus YOR144C, strain elg1, active compounds read low 0.998 | S. cerevisiae deletion strains, locus YOR184W, strain ser1, active compounds read low 0.983 | S. cerevisiae deletion strains, locus YOR231W, strain MKK1, active compounds read low 0.976 | S. cerevisiae deletion strains, locus YOR265W, strain rbl2, active compounds read low 1.02 | S. cerevisiae deletion strains, locus YOR270C, strain vph1, active compounds read low 1.09 | S. cerevisiae deletion strains, locus YOR290C, strain snf2, active compounds read low 1.01 | S. cerevisiae deletion strains, locus YOR316C, strain cot1, active compounds read low 0.981 | S. cerevisiae deletion strains, locus YPL051W, strain arl3, active compounds read low 1.01 | S. cerevisiae deletion strains, locus YPL055C, strain LGE1, active compounds read low 0.993 | S. cerevisiae deletion strains, locus YPL078C, strain atp4, active compounds read low 1.02 | S. cerevisiae deletion strains, locus YPL106C, strain sse1, active compounds read low 1.01 | S. cerevisiae deletion strains, locus YPL240C, strain hsp82, active compounds read low 1.03 | S. cerevisiae deletion strains, locus YPL241C, strain CIN2, active compounds read low 0.997 | S. cerevisiae deletion strains, locus YPL256C, strain CLN2, active compounds read low 0.964 | S. cerevisiae deletion strains, locus YPR119W, strain clb2, active compounds read low 0.987 | S. cerevisiae deletion strains, locus YPR141C, strain kar3, active compounds read low 0.973 | S. cerevisiae deletion strains, locus YPR163C, strain tif3, active compounds read low 0.998 | S. cerevisiae deletion strains, locus YPR167C, strain met16, active compounds read low 1 | S. cerevisiae deletion strains, strain wtn01, active compounds read low 0.958 | S. cerevisiae strains, strain wild type, active compounds read low 0.984
